The values that follow come from PubChem BioAssay.

Test [1] is described as follows: compounds binding Alexa647 anti-His antibody – biochemical, small-molecule microarray, 635 nm fluorescence, artefact control for SMM control protein annotation, primary screen (AID 1128).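 Further: score merges feature fluorescence with signal-to-noise for each printed compound spot.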 As to conditions: higher = more signal.
For test [2], the system named is Human papillomavirus type 1a E7 protein (residues 1-88). Description: HPV1a E7 small-molecule binders, primary screen, biochemical, small-molecule microarray, residues 1-88, 635 nm (AID 1129). The note with it: small-molecule microarray binding, fluorescence 635 nm; higher = more signal.
Test [3] addresses Focal adhesion kinase 1 (Homo sapiens) (UniProt Q05397). Description: PTK2 protein binding on printed compound slides – biochemical, small-molecule microarray, 635/667 nm fluorescence, BSA, DTT, primary screen (AID 1130).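 Further: composite of spot emission at 667 nm and signal to noise over triplicate slides.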 As to conditions: 635 nm fluorescence, higher = more signal.
The test system of test [4] is Fibrinogen (Alexa647-labelled). Description: Alexa647-fibrinogen binding to printed small molecules – biochemical, small-molecule microarray, 635/667 nm fluorescence, artefact control for SMM control-protein annotation, profiling panel (AID 1131).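 Further: z-score merges 667 nm fluorescence with per-spot signal-to-noise over triplicate slides.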 The note with it: fibrinogen-A647 binding fluorescence, higher = more signal.
Test [5] addresses Follistatin (Homo sapiens) (UniProt P19883). Description: FST protein binding to printed compounds – biochemical, small-molecule microarray, 635/667 nm fluorescence, primary screen (AID 1132). As to conditions: 635 nm fluorescence, higher = more signal.
For test [6], the target named is Fibroblast growth factor 2 (Homo sapiens) (UniProt P09038). Nature of the test: basic fibroblast growth factor binding to printed compounds – biochemical, small-molecule microarray, 635/667 nm fluorescence, primary screen (AID 1133). As to conditions: FGF2, fluorescence 635/667, higher = more signal.
Fibroblast growth factor 2 (Homo sapiens), sequence (P09038 whole entry, looked up): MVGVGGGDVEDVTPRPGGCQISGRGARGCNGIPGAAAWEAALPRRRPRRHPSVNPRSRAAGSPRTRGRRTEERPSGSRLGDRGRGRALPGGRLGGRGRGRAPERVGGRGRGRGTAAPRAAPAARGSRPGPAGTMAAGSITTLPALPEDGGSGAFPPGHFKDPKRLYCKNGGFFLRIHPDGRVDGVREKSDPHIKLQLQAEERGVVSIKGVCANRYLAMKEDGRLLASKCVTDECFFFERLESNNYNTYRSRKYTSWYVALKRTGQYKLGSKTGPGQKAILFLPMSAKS
Test [7] can be described thus: JC-1 mitochondrial potential readout, lung cancer cells – cell-based, A549, JC-1 fluorescence, basal, 24 h, 100 nL, profiling panel (AID 1138).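 Further: A549 lung adenocarcinoma cells under basal conditions with no added stimulus; test concentration not given here.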 The note with it: higher = more signal.
A further test relates to Lefty1. Description: Lefty1 protein binding to printed compounds – biochemical, small-molecule microarray, 635/667 nm fluorescence, primary screen (AID 1139). As to conditions: fluorescence 635/667, higher = more signal.
Test [8] deals with wheat germ agglutinin (Triticum aestivum), Alexa647-labelled. Description: Alexa647-WGA lectin binding to printed small molecules – biochemical, small-molecule microarray, 635/667 nm fluorescence, artefact control for SMM control-protein annotation, profiling panel (AID 1140).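 Further: score merges 667 nm feature emission with signal to noise over triplicate slides.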 As to conditions: WGA-A647 binding, 635 nm fluorescence, higher = more signal.
In test [9] the target is Luciferin 4-monooxygenase (Photinus pyralis) (UniProt P08659). Description: inhibition of purified Photinus pyralis luciferase – biochemical, luminescence, purified enzyme, 2006 set, primary screen (AID 1141).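 Further: cell-free assay with purified firefly luciferase at 100 ng per well in PBS; test concentration not given here.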 The note with it: purified firefly luciferase, SteadyGlo luminescence, 30 min; higher = more signal, called active from +8 up or from −8 down.
Luciferin 4-monooxygenase (Photinus pyralis), sequence (P08659 whole entry, looked up): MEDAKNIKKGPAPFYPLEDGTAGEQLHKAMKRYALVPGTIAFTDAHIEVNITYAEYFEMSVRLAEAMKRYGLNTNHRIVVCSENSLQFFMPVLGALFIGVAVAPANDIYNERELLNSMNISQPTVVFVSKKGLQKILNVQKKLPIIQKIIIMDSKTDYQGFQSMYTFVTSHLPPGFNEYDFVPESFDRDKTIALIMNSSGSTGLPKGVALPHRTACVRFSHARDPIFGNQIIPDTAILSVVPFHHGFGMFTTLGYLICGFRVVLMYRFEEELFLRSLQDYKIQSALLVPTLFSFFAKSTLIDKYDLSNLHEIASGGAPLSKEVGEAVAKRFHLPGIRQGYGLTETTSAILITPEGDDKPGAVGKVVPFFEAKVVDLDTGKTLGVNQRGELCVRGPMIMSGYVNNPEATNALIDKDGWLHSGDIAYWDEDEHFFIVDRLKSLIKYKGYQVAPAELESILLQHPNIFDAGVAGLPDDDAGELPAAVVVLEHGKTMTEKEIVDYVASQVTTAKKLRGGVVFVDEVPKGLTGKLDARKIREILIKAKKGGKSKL
The test system of test [10] is Wnt5a (protein binding on small-molecule microarray). Nature of the test: small molecules binding Wnt5a protein – biophysical, small-molecule microarray, 635/667 nm fluorescence, primary screen (AID 1142).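 Further: fluorescence read at 667 nm with signal to noise per printed feature.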 As to conditions: 635 nm fluorescence, higher = more signal.
The nature of test [11]: ATP-based viability of Huh7 replicon cells – cell-based, CellTiter-Glo luminescence, basal, 48 h, cytotoxicity control for HCV replication inhibitor project, primary screen (AID 1143).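 Further: Huh7 hepatoma cells carrying a hepatitis C replication reporter with no stimulus; test concentration not given here.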 The note with it: higher = more signal, called active from +8 up or from −8 down. In general terms: A replicon is a self-replicating genome or part of one, used to study replication in cells.

Test [12] is described as follows: Pseudomonas biofilm growth suppression – PAO1 strain, BacTiter-Glo luminescence, LB-PBS, primary screen (AID 1144). The note with it: P. aeruginosa PAO1 biofilm, 12 h, higher = more signal.
Test [13] is described as follows: basal CRE-LacZ reporter activity in PC12 – cell-based, unstimulated, primary screen (AID 1145). The note with it: no forskolin, luminescence, 4.5 h, higher = more signal, called active from +8 up or from −8 down.
Test [14] in a line: forskolin-driven CRE-LacZ activity in PC12 – cell-based, CRE-LacZ reporter, forskolin-stimulated, primary screen (AID 1146).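 Further: PC12 cells with 6xCRE LacZ reporter stimulated by forskolin 10 µM; beta-galactosidase reporter signal reflecting CREB driven transcription.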 As to conditions: luminescence, 4.5 h, higher = more signal, called active from +8 up or from −8 down.
The target in test [15] is Streptavidin (Streptomyces avidinii) (UniProt P22629). Nature of the test: compounds binding control protein streptavidin – biophysical, small-molecule microarray, 635/667 nm fluorescence, artefact control for SMM compound annotation, primary screen (AID 1147).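 Further: signal reflects streptavidin binding to arrayed compounds as a control protein.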 The note with it: higher = more signal.
Streptavidin (Streptomyces avidinii), sequence (P22629 whole entry, looked up): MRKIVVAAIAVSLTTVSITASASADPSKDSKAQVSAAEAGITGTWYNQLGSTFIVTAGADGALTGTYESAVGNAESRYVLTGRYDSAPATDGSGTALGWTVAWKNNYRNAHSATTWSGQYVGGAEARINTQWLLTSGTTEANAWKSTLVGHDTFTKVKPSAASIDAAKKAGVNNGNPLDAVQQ
The nature of test [16]: probe aInhba binding on compound microarray – biochemical, small-molecule microarray, 635/667 nm fluorescence, primary screen (AID 1148).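 Further: score merges 667nm spot fluorescence with signal-to-noise for antibody binding to printed compounds.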 As to conditions: higher = more signal.
The target of test [17] is Torsin-1A (Homo sapiens) (UniProt O14656). Description: TOR1A wild-type binding on microarray – cell lysate, small-molecule microarray, lysate, 635/667 nm, primary screen (AID 1149). The note with it: COS7 hTOR1A-WT lysate, 635 nm fluorescence, higher = more signal.
Torsin-1A (Homo sapiens), sequence (O14656 whole entry, looked up): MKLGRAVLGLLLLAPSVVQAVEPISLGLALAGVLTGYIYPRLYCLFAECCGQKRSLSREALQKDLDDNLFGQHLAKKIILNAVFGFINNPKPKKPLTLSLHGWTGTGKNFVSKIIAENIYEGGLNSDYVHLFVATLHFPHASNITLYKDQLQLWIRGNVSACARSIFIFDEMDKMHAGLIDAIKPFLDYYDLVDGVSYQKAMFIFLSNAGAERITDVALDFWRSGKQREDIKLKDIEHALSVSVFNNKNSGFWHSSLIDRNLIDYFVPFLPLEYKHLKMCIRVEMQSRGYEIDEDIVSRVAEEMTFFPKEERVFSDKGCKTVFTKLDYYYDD
For test [18] the target is unchanged. Description: torsin A mutant lysate binding on microarrays – cell lysate, small-molecule microarray, COS7 lysate, 635/667 nm fluorescence, primary screen (AID 1150).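 Further: score pools 667 nm emission and signal to noise measuring lysate protein binding.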 The note with it: COS7 hTOR1A mutant lysate, 635 nm fluorescence, higher = more signal.
In test [19] the test system is Sonic hedgehog protein (Shh). Nature of the test: Sonic hedgehog microarray binding compounds – biochemical, small-molecule microarray, 635/667 nm fluorescence, primary screen (AID 1151).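 Further: Shh protein binding to compounds spotted on small-molecule microarray slides; score combines spot fluorescence intensity with signal-to-noise across triplicate slides.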 As to conditions: 635 nm fluorescence, higher = more signal.

Active and inactive are the calls of the source. Unless noted, how the calls were made is not given here.

Focal adhesion kinase 1 (Homo sapiens), sequence (Q05397 whole entry, looked up): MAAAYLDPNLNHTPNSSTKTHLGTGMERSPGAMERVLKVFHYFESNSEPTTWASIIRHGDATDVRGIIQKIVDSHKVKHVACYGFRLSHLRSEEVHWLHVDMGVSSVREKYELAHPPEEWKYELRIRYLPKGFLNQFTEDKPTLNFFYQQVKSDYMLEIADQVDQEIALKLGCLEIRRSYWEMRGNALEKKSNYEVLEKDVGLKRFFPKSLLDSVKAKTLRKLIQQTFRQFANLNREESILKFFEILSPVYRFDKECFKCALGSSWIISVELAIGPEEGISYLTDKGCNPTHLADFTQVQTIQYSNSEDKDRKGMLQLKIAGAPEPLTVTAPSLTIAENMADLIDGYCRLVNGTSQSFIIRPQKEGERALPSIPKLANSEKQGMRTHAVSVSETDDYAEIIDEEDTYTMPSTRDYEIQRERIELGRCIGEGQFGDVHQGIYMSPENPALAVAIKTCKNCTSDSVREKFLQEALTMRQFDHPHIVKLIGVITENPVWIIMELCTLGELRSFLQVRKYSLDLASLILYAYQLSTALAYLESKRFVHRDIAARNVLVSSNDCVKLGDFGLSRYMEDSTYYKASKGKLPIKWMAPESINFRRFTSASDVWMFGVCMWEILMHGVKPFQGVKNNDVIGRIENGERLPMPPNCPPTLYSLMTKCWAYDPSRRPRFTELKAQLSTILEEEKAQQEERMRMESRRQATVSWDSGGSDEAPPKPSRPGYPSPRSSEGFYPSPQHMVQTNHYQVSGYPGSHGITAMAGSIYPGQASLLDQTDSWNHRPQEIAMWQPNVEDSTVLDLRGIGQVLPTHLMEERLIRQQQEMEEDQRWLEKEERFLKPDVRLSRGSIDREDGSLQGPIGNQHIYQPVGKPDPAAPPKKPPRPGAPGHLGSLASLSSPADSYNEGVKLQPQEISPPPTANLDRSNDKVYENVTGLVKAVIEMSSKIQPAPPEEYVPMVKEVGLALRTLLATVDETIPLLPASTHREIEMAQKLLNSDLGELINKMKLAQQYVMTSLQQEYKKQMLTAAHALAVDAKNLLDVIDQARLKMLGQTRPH
Follistatin (Homo sapiens), sequence (P19883 whole entry, looked up): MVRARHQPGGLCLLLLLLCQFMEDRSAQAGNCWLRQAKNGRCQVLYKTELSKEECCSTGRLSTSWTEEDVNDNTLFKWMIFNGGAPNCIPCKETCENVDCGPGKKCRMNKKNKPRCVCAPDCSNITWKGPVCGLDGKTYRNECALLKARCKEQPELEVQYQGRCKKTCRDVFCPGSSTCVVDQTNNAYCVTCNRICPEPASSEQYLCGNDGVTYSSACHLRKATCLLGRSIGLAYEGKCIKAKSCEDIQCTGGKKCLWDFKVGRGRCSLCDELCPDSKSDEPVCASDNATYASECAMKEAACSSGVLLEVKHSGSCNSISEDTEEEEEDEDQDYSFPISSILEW

With `Cc1ccc(S(=O)(=O)N2[C@@H](c3ccccc3)C(C(=O)O)=CC[C@H]2c2ccc(C#N)cc2)cc1`, the composite z-score in test [1] was 1.58; in [2], 1.31; in test [3], 0.447; in test [4], 0.992; in [5], 0.0793; in test [6] it was -0.413. The composite z-score with Lefty1 was -0.388; in test [8], 1.05; in [10], 0.111; in test [15], 0.0546; in [16] it was -0.148; in the test with Torsin-1A (Homo sapiens) [17], 0.834. Moreover, the values for the composite z-score (in the test with Torsin-1A (Homo sapiens) [18]; in test [19]) were 2.1 and -0.133, respectively. Further, the z-score is -1.38 in [7]; 0.654 (inactive) in test [9]; -0.478 (inactive) in [11]; -0.236 (inactive) in test [12]; -0.275 (inactive) in test [13]; -0.551 (inactive) in test [14].

`C=CCC(OC(C)=O)[C@@H]1[C@@H](N(Cc2cc3ccccc3o2)C(=O)c2cccc3ccccc23)c2cc(OCCCO)ccc2N1C(=O)c1ccc2ccccc2c1` (stereo not given in full): the composite z-score was -0.0596 in test [1]; -0.566 in [2]; 0.11 in [3]; -0.262 in [4]; 0.65 in test [5]; 0.133 in test [6]. Also, the composite z-score in the test on Lefty1 is 0.203; in test [8] it was -0.0449; in test [10], 0.316; in test [15], 0.0823; in test [16] it was -0.0791; with Torsin-1A (Homo sapiens) [17] it was 0.523. The composite z-score stood at 0.132 in the test with Torsin-1A (Homo sapiens) [18] and 0.198 in [19]. The z-score in [7] was -0.0697; in [9], 0.131 (inactive); in [11] it was -0.928 (inactive); in [12], 0.26 (inactive); in test [13], 3.85 (inactive); in test [14] it was 0.0746 (inactive).

Regarding `[N-]=[N+]=NCc1ccccc1C[C@]1(C(=O)NCc2ccccc2)N=C(c2ccc(OCCCO)cc2)O[C@H]1c1ccccc1CN=[N+]=[N-]`, the composite z-score is 1.75 in test [1]; 0.986 in test [2]; 0.586 in test [3]; 0.91 in test [4]; 0.821 in test [5]; -0.31 in test [6]. Moreover, the composite z-score in the test with Lefty1 was -0.503; in test [8] it was 0.328; in test [10] it was 0.477; in test [15], 0.208; in test [16] it was 0.237; in the test with Torsin-1A (Homo sapiens) [17] it was 0.135. In addition, the composite z-score was 0.623 with Torsin-1A (Homo sapiens) [18] and -0.603 in test [19]. Moreover, the z-score in [7] is 0.064; in test [9], -1.16 (inactive); in [11], -4.58 (inactive); in [12], -0.333 (inactive); in test [13] it was 1.27 (inactive); in test [14] it was -1.73 (inactive).

Take `Cc1ccc(S[C@]2(C(=O)NCC(F)(F)F)CC(=O)N(C3CCCCC3)[C@@H]2c2ccc(CO)cc2)cc1`: the composite z-score was 1.12 in [1]; 0.408 in test [2]; -0.35 in [3]; -0.0988 in test [4]; -0.16 in test [5]; -0.257 in [6]. The composite z-score with Lefty1 was -0.583; in test [8] it was 0.235; in [10], 0.0911; in test [15], -0.777; in test [16] it was -0.176; in the test with Torsin-1A (Homo sapiens) [17] it was 0.118. Further, the composite z-score with Torsin-1A (Homo sapiens) [18] is 1.06; in test [19], -0.121. The z-score in test [7] was 2.02; in test [9] it was -0.0377 (inactive); in test [11] it was -1.09 (inactive); in test [12], 0.12 (inactive); in test [13], -0.529 (inactive); in test [14] it was -0.147 (inactive).

Consider `CCCCC=C[C@@H](NC(=O)c1ccc(C(F)(F)F)cc1)c1ccccc1`, for which the composite z-score in test [1] was 0.3; in [2] it was -0.839; in test [3] it was 0.185; in [4], -2.63; in test [5], -0.21; in test [6], -0.908. Moreover, the composite z-score in the test with Lefty1 is -0.671; in test [8] it was 0.052; in test [10] it was -0.467; in test [15], -0.683; in [16] it was -0.105; in the test with Torsin-1A (Homo sapiens) [17], -0.652. In addition, the values for the composite z-score (with Torsin-1A (Homo sapiens) [18]; in test [19]) were -0.951 and -0.845, respectively. Also, the z-score in test [7] is 0.798; in [9] it was 1.02 (inactive); in test [11] it was -0.954 (inactive); in test [12], 1.03 (inactive); in test [13], 0.19 (inactive); in test [14], 1.47 (inactive).
